Sa ugtP lethal – growth inhibition of ugtP-null S. aureus, primary screen, RN4220 ugtP deletion, OD600. 16 h. growth inhibition, % (test concentration not listed). hit rate 0.54% among 330,000. AID 1259309, 2017; in the data active = growth inhibition above about 68%;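 also: plate controls were untreated wells for no effect and antibiotic for full effect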
BJeLR lethal – MLPCN primary cell-based screen for lethality selective to Ras in HRASV12 cells. AID 1554, 2009. hit rate 0.17% among 300,000. inhibition, % (concentration not given with the values). BJeLR (HRASV12) viability, CellTiter-Glo ATP luminescence, 48 h; in the data active = inhibition above about 50%
PriA SSB inh – inhibitors of Klebsiella pneumoniae PriA binding to SSB C-terminal tail, primary screen, biochemical, AlphaScreen; PriA–SSB C-terminal tail interaction (Klebsiella pneumoniae); AlphaScreen SSBct-PriA binding, biotinylated peptide; inhibition, % at 33 µM; hit rate 0.6% among 430,000; AID 1272365, 2023; in the data active = inhibition mostly above about 37%, no sharp cut-off; inactive = mostly below about 20%;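 also: plate controls were negative control peptide for no effect and reference peptide for full effect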
Sa RN4220 lethal – growth inhibition of S. aureus RN4220, primary screen, OD600; inhibition, % (no concentration beside the values); hit rate 0.33% among 330,000; 16 h; in the data active = inhibition above about 85%;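 also: plate controls were untreated cells for no effect and reference antibiotic for full effect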
MazEF act – activators of E. coli MazEF toxin-antitoxin RNase, primary screen, biochemical, fluorescence, uHTS. FAM/BHQ RNA-DNA oligo cleavage fluorescence, 5 h. Endoribonuclease toxin MazF (Escherichia coli (strain K12)), P0AE70. activation, % at 20 µM. hit rate 0.32% among 350,000; in the data active = activation above about 50%
Target sequence (P0AE70 whole entry, looked up): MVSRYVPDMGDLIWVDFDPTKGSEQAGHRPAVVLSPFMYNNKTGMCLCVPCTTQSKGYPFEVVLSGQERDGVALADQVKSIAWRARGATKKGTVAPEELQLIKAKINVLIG
* hit, by the source's call; i = inactive; . = no result shown; + = active, no number; ! = not active in a repeat. Rows were chosen to be rich in hits. Some 1.2% of all compounds tested hit in one or more screens of this group.

SMILES	Sa ugtP lethal	BJeLR lethal	PriA SSB inh	Sa RN4220 lethal	MazEF act
CCOc1ccccc1NC(=O)NC(=O)N(C)S(C)(=O)=O	7	1	-11	2	7
O=C(c1ccco1)N1CCN(C(c2ccc(Cl)cc2)c2nnnn2CC2CCCO2)CC1 (stereo unspecified)	2	-8	-8	-2	2
Cc1ccc(NC(=O)COC(=O)CN2C(=O)NC(C)(C)C2=O)cc1S(=O)(=O)N1CCOCC1	-2	-25	0	-3	-4
CN1CCCC1CCNC1C2CC3CC(C2)CC1C3 (stereo unspecified)	-4	23	41*	-6	0
Cc1oc2cc(OCc3cnn(-c4ccccc4)c3)ccc2c(=O)c1Oc1ccccc1F	-1	-6	-8	3	-13
CSc1nccc(-c2nn(-c3ccc(Cl)cc3)ccc2=O)n1	.	.	53*	.	.
Cc1cccc(N2CCN(C(=O)/C=C/c3cccs3)CC2C)c1 (stereo unspecified)	5	24	10	7	-1
O=C(COC(=O)/C=C/c1ccc([N+](=O)[O-])cc1)NCc1ccc2c(c1)OCO2	-2	2	-3	-2	-12
CCO[C@@H]1OC(C(=O)N2CCN(C)CC2)=C[C@H](c2csc3ccccc23)[C@H]1CCCO	.	-1	-1	.	-1
COc1ccc(OC)c2sc(N3CCN(C(=O)c4ccc5c(c4)CCCC5)CC3)nc12	.	.	29*	.	.
CCc1cccc(N=c2c([N+](=O)[O-])nn(-c3ccc(Cl)cc3)n2O)c1	92*	3	36	95*	24
COc1ccc(C)cc1S(=O)(=O)NCCc1ccc2c(c1)CCCN2C	.	.	65*	.	.
CS(=O)(=O)c1ccc(CC(=O)Nc2nc(-c3ccccn3)cs2)cc1	.	.	75*	.	.
CC1=C(C)C(=NOS(=O)(=O)c2ccccc2)C=CC1=O	9	.	-9	5	.
c1ccc(-c2ccc3[nH]ccc3c2)cc1	14	.	-13	-3	6
O=C(NCCCn1ccnc1)/C(=C/c1ccc(Cl)cc1)NC(=O)c1ccccc1	5	-8	2	2	-1
O=c1cccc2n1CC1CC2CN(C(=S)NC2CCCCC2)C1 (stereo unspecified)	.	.	-12	.	.
CCc1ccc2nc(SCC(=O)N3CC(=O)Nc4ccccc43)c(C#N)cc2c1	8	14	-16	3	83*
OC(CNCC1CCCO1)COc1ccc(OCC(O)CNCC2CCCO2)cc1 (stereo unspecified)	3	6	-21	-3	160*
COc1ccccc1-c1nc(SCC(=O)N(C)c2ccccc2)c2c(=O)n(C)c(=O)n(C)c2n1	4	-5	7	-11	-11
COc1cc(OC)cc(-c2nc3cc(C)ccc3o2)c1	-4	23	-15	4	-6
Cc1ccn2c(NCc3ccc4c(c3)OCO4)c(-c3ccc(O)cc3)nc2c1	3	-8	-7	1	3
CC(C)OC(=O)c1c2c(n3ccccc13)C(=O)c1ccccc1C2=O	11	-11	18	-2	175*
Cc1ccc(C(C)C)c(OCc2ccc(C(=O)NN=Cc3ccc(O)c(O)c3)cc2)c1	100*	.	4	58	.
O=C(Cn1cccn1)NCCN1Cc2cc(Cl)ccc2OCC1=O	.	.	-3	.	.
SMILES	Sa ugtP lethal	BJeLR lethal	PriA SSB inh	Sa RN4220 lethal	MazEF act
COc1cc(/C=C/C(=O)OCc2cn3cc(Cl)ccc3n2)ccc1O	5	10	-11	3	-16
Cc1ccc(C)c(OCCn2cc(/C=C(\C#N)C(=O)NCC3CCCO3)c3ccccc32)c1 (stereo unspecified)	-30	-5	-18	-6	-37
Cc1ccc(NS(=O)(=O)c2ccc3[nH]c(=O)sc3c2)cc1	100*	8	-9	-9	4
CN(Cc1ccc(Cl)cc1Cl)C(=O)CN1C(=O)NC2(CCCC2)C1=O	-3	0	0	0	0
O=C(CSc1ccc(-c2ccccn2)nn1)Nc1cccc(F)c1	5	5	55*	2	-9
COc1ccccc1Nc1ccc(S(=O)(=O)N2CCCCC2)cc1[N+](=O)[O-]	-15	-13	63*	4	-3
Clc1ccc(CNCCc2ccc3c(c2)OCO3)cc1	17	-2	-2	4	6
O=C(Nc1nc2ccccc2s1)c1ccc([N+](=O)[O-])o1	5	7	-10	8	0
N#Cc1c(NC(=S)NC(=O)Cc2cccs2)sc2c1CCCCC2	87*	0	-7	-5	7
O=C(CSc1nc2cc(Cl)ccc2s1)NCc1ccc2c(c1)OCO2	-5	0	2	-2	63*
CCCNC(=O)Cn1c(=O)/c(=C\c2ccc(-c3ccc([N+](=O)[O-])cc3)o2)s/c1=C\C(=O)C(C)(C)C	.	5	.	.	86*
O=C(Nc1ccc(S(=O)(=O)NCc2ccccc2)cc1)c1ccccc1[N+](=O)[O-]	-6	-11	-5	5	116*
CCOc1ccc(N=Cc2c(C)[nH]n(-c3nc4ccccc4[nH]3)c2=O)cc1	-1	65*	7	9	5
COc1ccc2c(c1)N(C)/C(=C/c1cccc[n+]1C)S2	90*	-2	-11	21	-31
CCOc1cc(/C=C2/C(=N)N3C(=NC2=O)SN=C3S(=O)(=O)C(C)C)ccc1OC(=O)c1ccco1	-1	-7	-15	1	62*
Nc1cc(N)nc(SCC(=O)N2CCc3ccccc32)n1	-7	-1	3	-17	0
O=C(NN=Cc1ccc([N+](=O)[O-])o1)c1cn(-c2ccccc2)nc1-c1ccccc1	99*	.	3	100*	.
Cc1ccc(NC(=O)C2C3CCCCC32)cc1[N+](=O)[O-] (stereo unspecified)	7	-4	41*	5	-4
Cc1ccc(S(=O)(=O)Nc2nccs2)cc1[N+](=O)[O-]	0	-2	-3	5	-10
CC(C)Oc1ccc(Cc2cnc(N)nc2N)cc1	91*	0	-1	17	-1
O=C(Nc1ccc(F)cc1)Nc1cnccn1	2	0	-10	1	2
Cc1ccc(C(=O)Nc2nnc(-c3ccco3)o2)cc1	-4	6	1	12	-6
N=c1n(CCN2CCCCC2)c2ccccc2n1CC(=O)c1ccc(Cl)c(Cl)c1	.	11	1	.	6
COc1ccc(-n2c(C)nc3ccc(NC(=O)C4CC4)cc3c2=O)cc1	.	.	4	.	.
Oc1ccc(CNc2ccc(Br)cc2)c2cccnc12	.	.	47	.	.
SMILES	Sa ugtP lethal	BJeLR lethal	PriA SSB inh	Sa RN4220 lethal	MazEF act
O=c1nc(NN=Cc2ccccn2)cn[nH]1	.	.	82*	.	.
Cc1ccc(C)c(S(=O)(=O)Nc2cc3c4c(c2)CC(=O)N4CCC3)c1	-6	13	-14	-2	0
Cc1ccc(-c2nc(-c3ccccc3)no2)c(Cl)c1	11	11	104*	0	-29
CC(=O)c1cccc(NC(=O)c2ccc([N+](=O)[O-])o2)c1	91*	-12	-3	43	4
O=c1c2ccccc2c(C=Nc2ccc(O)cc2)c(O)n1Cc1ccccc1	-5	-2	2	1	+
O=C(Nc1cc(Cl)cc(Cl)c1)Nc1cnccn1	100*	-8	-27	100*	-57
CCOC(=O)c1c(C)oc2c1c1c(c3ccccc32)OCN(Cc2ccccn2)C1	6	4	57*	20	-16
Cc1noc(C)c1CCC(=O)NCc1cccnc1-c1cccs1	.	.	-6	.	.
O=C(O)c1cn(-c2ccc(F)cc2)c2cc(Cl)c(F)cc2c1=O	97*	14	-3	48	9

Screening results as filed in PubChem BioAssay.
